# Whole data set: some 2,900 compounds, median “NF-kB SEAP reporter activity, fold change vs agonist alone” near 0.99, cut for the highest 2% near 2.6. Many of the other results were omitted from the sample, so the highest values are more common in it than they were.
# Experiments:
# RAW-Dual [1] = assay: NF-kB SEAP reporter activity, fold change vs agonist alone; cytotoxicity flag (confluency mask): not cytotoxic; higher = enhanced NF-kB activity
# Outline: (§1)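 RAW-Dual macrophages (50,000 cells/well in DMEM, 384-well plates) received 50 nL of library stock by pin tool, then a PRR agonist 1 h later, and were kept at 37 °C, 5% CO2. After 20 hours, supernatant was read for IRF by QuantiLuc luminescence and for NF-κB by QuantiBlue absorbance at 620 nm. Reporter activity is fold change over agonist-alone wells. Cytotoxic wells had IncuCyte confluency below 70% of agonist controls in both mask sets.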
# RAW-Dual [2] = assay: NF-kB SEAP reporter activity, fold change vs agonist alone; higher = enhanced NF-kB activity; conditions: library stock concentration (final ~1000-fold dilution): 10 mM
# Outline: as §1
# RAW-Dual [3] = assay: NF-kB SEAP reporter activity, fold change vs agonist alone; cytotoxicity flag (confluency mask): cytotoxic (confluency <70% of control); higher = enhanced NF-kB activity
# Outline: as §1
# [4] = agonist: ODN 1826 (TLR9) 0.5 ug/mL
# [5] = agonist: Pam2CSK4 (TLR2/6) 0.1 ug/mL
# [6] = agonist: Pam3CSK4 (TLR2/1) 0.1 ug/mL
# [7] = cytotoxicity flag (confluency mask): not cytotoxic, agonist: Imiquimod (TLR7) […]
# [8] = cytotoxicity flag (confluency mask): not cytotoxic, agonist: MPLA (TLR4) […]
structure (smiles),measurement,setting,value
CC1CCN(C(=O)CC#N)CC1N(C)c1ncnc2[nH]ccc12 (configuration not stated) (library stock concentration (final ~1000-fold dilution): 10 mM),NF-kB SEAP reporter activity,RAW-Dual [1]; agonist: LPS (TLR4) 0.1 ug/mL,0.799
same,NF-kB SEAP reporter activity,RAW-Dual [1]; [4],1.27
same,NF-kB SEAP reporter activity,RAW-Dual [1]; [5],1.33
same,NF-kB SEAP reporter activity,RAW-Dual [1]; [6],1.51
CC1CCN(C(=O)CC#N)CC1N(C)c1ncnc2[nH]ccc12 (configuration not stated),NF-kB SEAP reporter activity,RAW-Dual [2]; [7],1.31
same,NF-kB SEAP reporter activity,RAW-Dual [2]; [8],1.05
CC(=O)OC1CCC2(C)C(=CCC3C2CCC2(C)C(c4cccnc4)=CCC32)C1 (configuration not stated),NF-kB SEAP reporter activity,RAW-Dual [2]; [7],1.12
same,NF-kB SEAP reporter activity,RAW-Dual [2]; [8],1.05
CC(=O)OC1CCC2(C)C(=CCC3C2CCC2(C)C(c4cccnc4)=CCC32)C1 (configuration not stated) (library stock concentration (final ~1000-fold dilution): 10 mM),NF-kB SEAP reporter activity,RAW-Dual [1]; agonist: LPS (TLR4) 0.1 ug/mL,0.898
same,NF-kB SEAP reporter activity,RAW-Dual [1]; [4],1.06
same,NF-kB SEAP reporter activity,RAW-Dual [1]; [5],0.97
same,NF-kB SEAP reporter activity,RAW-Dual [1]; [6],1.97
COc1cc2oc(=O)ccc2c(OC)c1CC(O)C(C)(C)O (configuration not stated) (library stock concentration (final ~1000-fold dilution): 10 mM),NF-kB SEAP reporter activity,RAW-Dual [1]; agonist: LPS (TLR4) 0.1 ug/mL,1.11
same,NF-kB SEAP reporter activity,RAW-Dual [1]; [4],0.972
same,NF-kB SEAP reporter activity,RAW-Dual [1]; [5],1.08
same,NF-kB SEAP reporter activity,RAW-Dual [1]; [6],1.38
COc1cc2oc(=O)ccc2c(OC)c1CC(O)C(C)(C)O (configuration not stated),NF-kB SEAP reporter activity,RAW-Dual [2]; [7],0.936
same,NF-kB SEAP reporter activity,RAW-Dual [2]; [8],0.984
CC(C)(C)c1nc(-c2cccc(NS(=O)(=O)c3c(F)cccc3F)c2F)c(-c2ccnc(N)n2)s1 (library stock concentration (final ~1000-fold dilution): 10 mM),NF-kB SEAP reporter activity,RAW-Dual [3]; agonist: LPS (TLR4) 0.1 ug/mL,3.02
same,NF-kB SEAP reporter activity,RAW-Dual [3]; [4],3.35
same,NF-kB SEAP reporter activity,RAW-Dual [3]; [5],2
same,NF-kB SEAP reporter activity,RAW-Dual [3]; [6],1.57
CC(C)(C)c1nc(-c2cccc(NS(=O)(=O)c3c(F)cccc3F)c2F)c(-c2ccnc(N)n2)s1.CS(=O)(=O)O,NF-kB SEAP reporter activity,RAW-Dual [2]; [8],1.93
CC(C)(C)c1nc(-c2cccc(NS(=O)(=O)c3c(F)cccc3F)c2F)c(-c2ccnc(N)n2)s1.CS(=O)(=O)O (library stock concentration (final ~1000-fold dilution): 10 mM),NF-kB SEAP reporter activity,RAW-Dual [1]; agonist: LPS (TLR4) 0.1 ug/mL,3.17
same,NF-kB SEAP reporter activity,RAW-Dual [1]; [4],3.05
same,NF-kB SEAP reporter activity,RAW-Dual [1]; [5],2.08
same,NF-kB SEAP reporter activity,RAW-Dual [1]; [6],1.78
CC(C)(C)c1nc(-c2cccc(NS(=O)(=O)c3c(F)cccc3F)c2F)c(-c2ccnc(N)n2)s1,NF-kB SEAP reporter activity,"RAW-Dual [2]; cytotoxicity flag (confluency mask): cytotoxic (confluency <70% of control), agonist: Imiquimod (TLR7) […]",2.07
same,NF-kB SEAP reporter activity,"RAW-Dual [2]; cytotoxicity flag (confluency mask): cytotoxic (confluency <70% of control), agonist: MPLA (TLR4) […]",1.89
CC(C)c1c(-c2ccccc2)[nH]c2c(C#N)cnn2c1=O.Cl,NF-kB SEAP reporter activity,RAW-Dual [2]; [7],0.757
same,NF-kB SEAP reporter activity,RAW-Dual [2]; [8],0.99
CC(C)c1c(-c2ccccc2)[nH]c2c(C#N)cnn2c1=O.Cl (library stock concentration (final ~1000-fold dilution): 10 mM),NF-kB SEAP reporter activity,RAW-Dual [1]; agonist: LPS (TLR4) 0.1 ug/mL,0.8
same,NF-kB SEAP reporter activity,RAW-Dual [1]; [4],0.816
same,NF-kB SEAP reporter activity,RAW-Dual [1]; [5],0.507
same,NF-kB SEAP reporter activity,RAW-Dual [1]; [6],0.52
CN1CCN(C(c2ccccc2)c2ccccc2)CC1.Cl.Cl,NF-kB SEAP reporter activity,RAW-Dual [2]; [7],0.9
same,NF-kB SEAP reporter activity,RAW-Dual [2]; [8],0.897
CN1CCN(C(c2ccccc2)c2ccccc2)CC1.Cl.Cl (library stock concentration (final ~1000-fold dilution): 10 mM),NF-kB SEAP reporter activity,RAW-Dual [1]; agonist: LPS (TLR4) 0.1 ug/mL,1.15
same,NF-kB SEAP reporter activity,RAW-Dual [1]; [4],0.595
same,NF-kB SEAP reporter activity,RAW-Dual [1]; [5],1.04
same,NF-kB SEAP reporter activity,RAW-Dual [1]; [6],1.02
O.S=c1nc[nH]c2nc[nH]c12,NF-kB SEAP reporter activity,RAW-Dual [2]; [7],0.752
same,NF-kB SEAP reporter activity,RAW-Dual [2]; [8],0.963
O.S=c1nc[nH]c2nc[nH]c12 (library stock concentration (final ~1000-fold dilution): 10 mM),NF-kB SEAP reporter activity,RAW-Dual [1]; agonist: LPS (TLR4) 0.1 ug/mL,1.05
same,NF-kB SEAP reporter activity,RAW-Dual [1]; [4],0.808
same,NF-kB SEAP reporter activity,RAW-Dual [1]; [5],0.594
same,NF-kB SEAP reporter activity,RAW-Dual [1]; [6],0.684
COc1ccc(-c2oc3c(CC=C(C)C)c(OC4OC(CO)C(O)C(O)C4O)cc(O)c3c(=O)c2OC2OC(C)C(O)C(O)C2O)cc1 (configuration not stated),NF-kB SEAP reporter activity,RAW-Dual [2]; [7],0.89
same,NF-kB SEAP reporter activity,RAW-Dual [2]; [8],1.13
COc1ccc(-c2oc3c(CC=C(C)C)c(OC4OC(CO)C(O)C(O)C4O)cc(O)c3c(=O)c2OC2OC(C)C(O)C(O)C2O)cc1 (configuration not stated) (library stock concentration (final ~1000-fold dilution): 10 mM),NF-kB SEAP reporter activity,RAW-Dual [1]; agonist: LPS (TLR4) 0.1 ug/mL,1.57
same,NF-kB SEAP reporter activity,RAW-Dual [1]; [4],0.992
same,NF-kB SEAP reporter activity,RAW-Dual [1]; [5],1.14
same,NF-kB SEAP reporter activity,RAW-Dual [1]; [6],1.28
C=C1CCCC2(C)C=C3OC(=O)C(C)=C3CC12 (configuration not stated) (library stock concentration (final ~1000-fold dilution): 10 mM),NF-kB SEAP reporter activity,RAW-Dual [1]; agonist: LPS (TLR4) 0.1 ug/mL,1
same,NF-kB SEAP reporter activity,RAW-Dual [1]; [4],1.06
same,NF-kB SEAP reporter activity,RAW-Dual [1]; [5],1.52
same,NF-kB SEAP reporter activity,RAW-Dual [1]; [6],1.49
C=C1CCCC2(C)C=C3OC(=O)C(C)=C3CC12 (configuration not stated),NF-kB SEAP reporter activity,RAW-Dual [2]; [7],0.726
same,NF-kB SEAP reporter activity,RAW-Dual [2]; [8],1.14
O=c1cc(-c2ccc(O)c(O)c2O)oc2ccccc12,NF-kB SEAP reporter activity,RAW-Dual [2]; [7],0.689
same,NF-kB SEAP reporter activity,RAW-Dual [2]; [8],1.05
O=c1cc(-c2ccc(O)c(O)c2O)oc2ccccc12 (library stock concentration (final ~1000-fold dilution): 10 mM),NF-kB SEAP reporter activity,RAW-Dual [1]; agonist: LPS (TLR4) 0.1 ug/mL,1.08
same,NF-kB SEAP reporter activity,RAW-Dual [1]; [4],0.88
same,NF-kB SEAP reporter activity,RAW-Dual [1]; [5],0.927
same,NF-kB SEAP reporter activity,RAW-Dual [1]; [6],0.532
CCOC(=O)C(CCc1ccccc1)NC(C)C(=O)N1C(C(=O)O)CC2CCCCC21 (configuration not stated) (library stock concentration (final ~1000-fold dilution): 10 mM),NF-kB SEAP reporter activity,RAW-Dual [1]; agonist: LPS (TLR4) 0.1 ug/mL,1.25
same,NF-kB SEAP reporter activity,RAW-Dual [1]; [4],1
same,NF-kB SEAP reporter activity,RAW-Dual [1]; [5],1.01
same,NF-kB SEAP reporter activity,RAW-Dual [1]; [6],0.933
CCOC(=O)C(CCc1ccccc1)NC(C)C(=O)N1C(C(=O)O)CC2CCCCC21 (configuration not stated),NF-kB SEAP reporter activity,RAW-Dual [2]; [7],0.911
same,NF-kB SEAP reporter activity,RAW-Dual [2]; [8],1.04
CCCCCCCCCCCCCCCC(=O)OC1C(SC)OC(C(NC(=O)C2CC(CCC)CN2C)C(C)Cl)C(O)C1O.Cl (configuration not stated) (library stock concentration (final ~1000-fold dilution): 10 mM),NF-kB SEAP reporter activity,RAW-Dual [1]; agonist: LPS (TLR4) 0.1 ug/mL,0.968
same,NF-kB SEAP reporter activity,RAW-Dual [1]; [4],1.08
same,NF-kB SEAP reporter activity,RAW-Dual [1]; [5],0.877
same,NF-kB SEAP reporter activity,RAW-Dual [1]; [6],0.713
CCCCCCCCCCCCCCCC(=O)OC1C(SC)OC(C(NC(=O)C2CC(CCC)CN2C)C(C)Cl)C(O)C1O.Cl (configuration not stated),NF-kB SEAP reporter activity,RAW-Dual [2]; [7],1.2
same,NF-kB SEAP reporter activity,RAW-Dual [2]; [8],0.983
